# Compounds with a hit are over-represented: about 9.2% of the library has one in this group of screens.
# Rab9 promoter act = activates the Rab9 promoter; 320,000 tested, 2.8% active; Potency, µM (series often up to 9.22 µM), for inactives: at the top dose activation, negative = inhibition, usual class: activators; Huh7 Rab9 promoter-luciferase reporter, luminescence, 24 h; note: % of control where 0% means no effect; nearly all actives have a fitted effect of over 60% in size
#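 Huh7 cells stably carrying a Rab9 promoter-luciferase reporter, 1500 cells per well in OP-MEM I with 10% FBS, treated with compound 24 hours at 37C. Luciferase activity read by luminescence after 10 minutes with Amplite reagent.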
# NPC1 prom act = activates the NPC1 promoter; 320,000 tested, 2.4% active; Potency, µM (top dose mostly 9.22 µM), without a hit: at the highest dose activation, usual class: activators; Huh7 NPC1 promoter luciferase reporter, 24 h; note: % of control where 0% means no effect; nearly all actives have a fitted effect of over 60% in size
#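 Luminescence from an NPC1 promoter-driven luciferase reporter in stably transfected Huh7 cells was measured after 24 h compound treatment at 37 °C, followed by 10 min ambient incubation with luciferase detection reagent.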
# ELG1 DNA repair = ELG1-dependent DNA repair inhibition | HEK293T ELG1-luciferase reporter, luminescence, 16 h; DNA damage induced by 5-fluorouridine | Potency, µM (titrated, usually from 46.1 µM), for the others: at the top dose activity change, negative = inhibition, hits mostly inhibitors | 330,000 tested, 2.3% active | AID 504467; note: % is set by controls: 0 for no effect and ±100 for the full control effect; nearly all actives have a fitted effect of over 55% in size
#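 Overnight (16 hr) co-exposure of 2,000 cells/well to 5-fluorouridine and compound at 37 °C preceded detection. Luciferase was quantified via ONE-Glo luminescence; loss of signal denotes inhibition.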
# FLuc modulator = counter-screen for miR-21 project: firefly luciferase inhibitors or activators; P08659; purified FLuc, Km substrates, luminescence inhibition; Potency, µM (doses to about 57.5 µM), inactives show at the top dose activity change, negative = inhibition, actives largely listed as inhibitors; 360,000 tested, 6.9% active;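 note: plate controls were vehicle for no effect and reference inhibitor for full effect; nearly all actives have a fitted effect of over 55% in size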
# Target sequence (P08659 whole entry, looked up): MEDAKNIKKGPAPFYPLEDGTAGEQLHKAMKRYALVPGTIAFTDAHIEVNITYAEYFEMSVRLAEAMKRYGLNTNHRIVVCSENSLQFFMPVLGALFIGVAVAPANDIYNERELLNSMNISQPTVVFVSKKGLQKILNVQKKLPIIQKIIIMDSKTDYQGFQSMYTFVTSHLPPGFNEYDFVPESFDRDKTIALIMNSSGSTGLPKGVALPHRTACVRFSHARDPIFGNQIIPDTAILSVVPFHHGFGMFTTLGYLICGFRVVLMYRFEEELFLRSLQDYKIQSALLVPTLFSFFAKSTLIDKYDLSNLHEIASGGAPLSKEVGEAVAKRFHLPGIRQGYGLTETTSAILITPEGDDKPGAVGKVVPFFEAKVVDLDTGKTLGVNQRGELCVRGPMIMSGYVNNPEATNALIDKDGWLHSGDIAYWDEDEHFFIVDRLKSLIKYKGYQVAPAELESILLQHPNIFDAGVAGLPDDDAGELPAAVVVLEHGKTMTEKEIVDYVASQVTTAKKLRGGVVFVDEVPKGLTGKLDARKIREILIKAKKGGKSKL
#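 Purified P. pyralis luciferase (10nM final) with 10uM D-luciferin and 10uM ATP (Km levels) in 50mM Tris acetate pH 7.5, 10mM Mg acetate, 0.01% Tween-20, 0.05% BSA; qHTS 6-point titration, ~60 µM downward; luminescence read.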
# ELG1 genotox = inducers of genotoxicity in HEK293T ELG1-luciferase cells | 330,000 tested, 1.3% active | AID 504466 | HEK293T ELG1-luciferase reporter, luminescence, 16 h | Potency, µM (series often up to 46 µM), for the others: at the highest dose activity change, positive = activation, most hits filed as activators; note: % of control where 0% means no effect; nearly all actives have a fitted effect of over 60% in size
#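 HEK293T cells expressing luciferase-tagged ELG1 were treated with compound or DMSO for 16 hr at 37°C. Luciferase activity was then read after 30 min with ONE-Glo at room temperature; rising signal flags genetic stress.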
# SMN2 splice up = enhancers of SMN2 splice variant expression | HEK293 SMN2-luciferase splicing reporter, luminescence, 30-36 h | Potency, µM (highest dose often 46.1 µM), without a hit: at the highest dose activity change, positive = activation, usual class: activators | 210,000 tested, 2.8% active; note: % of control where 0% means no effect; nearly all actives have a fitted effect of over 55% in size
#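 qHTS luciferase splicing reporter: luminescence rises when SMN2 exon 7 is included in transfected HEK293 cells. Compound exposure lasted 30-36 h at 37C, with 4.5 mM final sodium butyrate as control, followed by a ONE-Glo read.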
# Numbers without * were called inactive; u = inconclusive; x = no result shown; [ ] = dose if it differs, or a comment. Calls come from the whole dose curve; as a rule, active = well fitted curve in the direction sought with a large enough effect; inconclusive = small, poorly fitted or top-dose-only effect, or another doubt; inactive = no such curve, though single readings can be large; an effect the other way counts as inactive or inconclusive. Potency is the fitted concentration of half-maximal effect.
SMILES,Rab9 promoter act,NPC1 prom act,ELG1 DNA repair,FLuc modulator,ELG1 genotox,SMN2 splice up
CC(C)[C@@H](Br)C(=O)NCC(=O)O,x,x,x,x,x,-8%[9.22 µM]
O=C(O)c1cccc(N=Nc2c(O)[nH]c(=O)[nH]c2=O)c1,27%,-4%,-2%,15µM*,-2%,x
CCCOC(=O)c1cc2c(cn1)[nH]c1ccccc12,x,x,x,x,x,28µM*
CCNCC(O)c1cccc(O)c1 (centres undefined),-7%,-3%,-12%,8%,0%,x
O=c1c2ccccc2nc(/C=C/c2ccc3c(c2)OCO3)n1-c1cccc(O)c1,-2%,-1%,16µM*,0%,-6%,-29%
Cc1ccc(N/N=C/c2c(O)n(-c3ccccc3)c(=O)[nH]c2=O)cc1,1%,-3%,4.1µM*,u,u,-54%
COc1ccc(/C=N/NC(=O)c2cccc([N+](=O)[O-])c2)cc1OC,1%,-6%,1%,u,0%,3%
O=C(Nc1nccs1)C(Cl)(Cl)Cl,3%,-6%,5%,-1%,0%,-7%
C=C(Cl)Cl,x,x,x,x,x,-4%
COc1cc2c3cc1Oc1c(O)c(OC)cc4c1[C@@H](Cc1ccc(cc1)Oc1cc(ccc1O)C[C@H]3N(C)CC2)N(C)CC4,x,x,x,x,x,-21%[9.22 µM]
O=C(NCc1ccc(Cl)cc1)C1CCN(C(=O)c2cnn(-c3ccccc3)c2-n2cccc2)CC1,x,x,x,-10%,x,-43%
Cc1cccc(Cn2cccc(C(=O)Nc3nc4ccccc4s3)c2=O)c1,x,x,x,6µM*,x,x
CN(C)c1ccc(C(=O)N/N=C/C23CC[C@@H](O)CC2(O)CC[C@@H]2[C@@H]3CCC3(C)C(C4=CC(=O)OC4)CCC23O)cc1 (some centres undefined),-34%,-12%,8.2µM*,4%,-15%,x
Cc1cccc(N2C(=O)NC(=O)/C(=C\c3ccc(N4CCOCC4)cc3)C2=O)c1,1%,-5%,-16%,u,0%,x
CCOc1ccc(N2C(=O)NC(=O)/C(=C\c3ccc(N4CCOCC4)cc3C)C2=O)cc1,2%,0%,u,u,3%,-5%
Cc1ccc(-c2nnc(Nc3ccc(OC(F)(F)Cl)cc3)c3ccccc23)cc1S(=O)(=O)NC(C)(C)CO,x,x,x,5.4µM*,x,16%
Cc1cccc(N2CCN(C(=O)c3ccc(CNc4c(N5CCC(C)CC5)c(=O)c4=O)cc3)CC2)c1C,1%,-6%,u,u,-10%,-41%
O=c1[nH]c(O)c(N=Nc2ccc([N+](=O)[O-])cc2)c(=O)[nH]1,24%,4%,u,u,4%,-2%
CCOc1ccc2nc(N3CCC(C(=O)N4CCC5(CC4)OCCO5)CC3)sc2c1,u,u,u,15µM*,1%,x
CN(Cc1ccccc1)C(=O)Cn1c(=O)oc2cc(S(=O)(=O)NCc3ccccc3)ccc21,-1%,0%,u,2%,-10%,-49%
c1ccc(NNc2ccccc2)cc1,x,x,x,x,x,-2%
CC(=O)c1c(C)n(Cc2ccccc2)c2ccc(O)cc12,-2%,8%,23µM*,1%,-10%,x
CC1CC(OP(O)(=S)c2ccc(N(C)C)cc2NC(=O)c2cccs2)CC(C)(C)C1 (centres undefined),-25%,-3%,-14%,11µM*,-7%,43%
CCN(CC)C(=O)c1ccc(NC(=O)c2cccc(F)c2)cc1,18%,20%,u,15µM*,u,0%
c1ccc(N2CCCC3(CCNCC3)C2)nc1,x,x,x,x,x,8%
SMILES,Rab9 promoter act,NPC1 prom act,ELG1 DNA repair,FLuc modulator,ELG1 genotox,SMN2 splice up
CC(C)c1ccc(N=Nc2c(O)[nH]c(=O)[nH]c2=O)cc1,u,u,u,2.4µM*,u,x
S=C=Nc1cccc2ccccc12,x,x,x,x,x,2%
C#CCO,x,x,x,x,x,-4%
CCOc1ccc(NC(=O)C(=S)NC2CCCCC2)cc1,u,u,u,13µM*,u,u
CC(=O)OC(C)(C)/C=C/C(=O)C(C)(O)C1[C@H](O)C[C@@]2(C)C3CC=C4C(CC[C@@H](O)C4(C)C)[C@]3(CO)C(=O)C[C@]12C (some centres undefined),-44%,-43%,u,1%,-8%,x
Cc1ccnc(SCc2nc3ccccc3s2)n1,3.5µM*,u,u,6.7µM*,9.2µM*,11µM*
CO[C@@H]([CH2][Hg])CN1C(=O)c2ccccc2S1(=O)=O.Cn1c(=O)c2nc[nH]c2n(C)c1=O,x,x,x,x,x,-9%[9.22 µM]
Cc1ccccc1-c1nc(CS(=O)CC(=O)N2CCN(c3cc(Cl)ccc3C)CC2)c(C)o1 (centres undefined),x,x,x,-4%,x,-71%
C[N+](C)(C)CC#CCOC(=O)Nc1cccc(Cl)c1,-6%[46.1 µM],11%[46.1 µM],x,x,x,23%
C=CCn1c(O)c(C(C)=Nc2cc(OC)ccc2OC)c(=O)[nH]c1=O,15%,-3%,0%,0%,23µM*,10%
NNC(N)=S,x,x,x,x,x,-10%
Cc1ccc(Cl)cc1N1CCN(C(=O)C2CCCN(S(=O)(=O)c3ccc(Br)s3)C2)CC1 (centres undefined),x,x,x,1%,x,-32%
CC(=O)OC(CC(=O)O)C[N+](C)(C)C (centres undefined),-7%,-2%,18µM*,5%,-6%,13µM*
CC(=O)[O-].CC(=O)[O-].O.O.[Cd+2],x,x,x,x,x,-51%
Oc1ccc([C@H](O)C2CCCCN2)cc1O (some centres undefined),x,x,x,x,x,11%[9.22 µM]
O=C(Nc1ccc(Cl)cc1)Nc1nccs1,-1%,-7%,u,11µM*,3%,u
COc1ccc(C(CC(=O)N2CCC3(CC2)OCCO3)NS(=O)(=O)c2ccc(F)cc2)cc1 (centres undefined),3.5µM*,-6%,-13%,-1%,-3%,-5%
CN(C)c1ccc(N(C)C)cc1,x,x,x,x,x,-9%
ClC(Cl)=C(Cl)Cl,x,x,x,x,x,17%
O=C(OCc1ccc(Cl)c(Cl)c1)c1ccccn1,-2%,-2%,-5%,15µM*,1%,-6%
Cc1ccc(C(=O)COC(=O)c2cccc(NC(=O)c3ccc(Br)cc3)c2)cc1,x,x,x,1.2µM*,x,u
Cc1cccc(NP(=O)(Oc2ccccc2F)Oc2ccccc2F)c1,-1%,1%,18µM*,4%,-8%,-7%[1.84 µM]
CCCCCn1c(=O)c(C(=O)Nc2nc3ccccc3[nH]2)c(O)c2ccccc21,-7%,-4%,u,1%,-7%,x

# Bioassay records (PubChem)
